# Source: PubChem BioAssay (National Center for Advancing Translational Sciences (NCATS))
# Shown are actives, neighbours in structure and some others; about 2.4% of the full set was active somewhere.
# D2 antagonist = HTS Assay for Allosteric Antagonists of the Human D2 Dopamine Receptor: Primary Screen for Antagonists; hit rate 2% among 340,000; AID 485344, 2010; D(2) dopamine receptor (Homo sapiens), P14416; HEK293 TREx D2 cells, calcium flux, dopamine EC80; inhibition, % at 10 µM; in the data active means inhibition above about 30%; inactive means below that, where a call was filed; further: 0% is about no effect
# Target sequence (P14416 whole entry, looked up): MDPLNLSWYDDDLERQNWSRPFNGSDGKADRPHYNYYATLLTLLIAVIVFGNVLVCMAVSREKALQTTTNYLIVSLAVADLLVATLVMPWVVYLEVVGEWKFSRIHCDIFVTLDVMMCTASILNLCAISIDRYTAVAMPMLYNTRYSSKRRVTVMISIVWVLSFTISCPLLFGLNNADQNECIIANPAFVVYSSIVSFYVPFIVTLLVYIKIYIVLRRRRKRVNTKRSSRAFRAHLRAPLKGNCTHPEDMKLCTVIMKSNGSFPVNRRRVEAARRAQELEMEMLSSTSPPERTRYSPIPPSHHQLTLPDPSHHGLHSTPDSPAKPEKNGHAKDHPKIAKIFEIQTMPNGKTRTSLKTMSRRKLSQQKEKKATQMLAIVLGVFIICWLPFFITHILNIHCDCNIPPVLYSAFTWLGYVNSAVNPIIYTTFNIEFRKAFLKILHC
#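 Inhibition of EC80 dopamine-driven calcium flux, recorded kinetically, defines activity here; cells are a tetracycline-induced HEK293 T-REx line expressing force-coupled D2.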
# D2 ag-1 = HTS Assay for Allosteric Agonists of the Human D2 Dopamine Receptor: Primary Screen for Agonists. D(2) dopamine receptor (Homo sapiens), P14416. HEK293 T-REx D2 cells, calcium flux agonist mode. activation, % at 2 µM. hit rate 0.53% among 340,000. AID 485358, 2010;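 active means activation over 3 SD above normal in the single-dose calcium agonist read, cut at about 30% in these data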; further: 0% is about no effect
#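 Agonism is scored from calcium flux in a force-coupled, inducible HEK293 cell line expressing D2, read kinetically for 180 s after compound addition against dopamine controls.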
# D2 PAM-1 = Beta-Arrestin HTS for Positive Allosteric Modulators of the Human D2 Dopamine Receptor: Potentiators; D(2) dopamine receptor (Homo sapiens), P14416; DiscoveRx D2 beta-arrestin cells, luminescence, 90 min; 100% = 57 uM dopamine signal; potentiation, % (concentration not given with the values); hit rate 0.23% among 360,000; AID 624464, 2012; in the data active means potentiation above about 50%; inconclusive means mostly about 30% to 49%
#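 D2 cells co-treated with compound plus 50 nM dopamine (EC20) for 90 min at 37 deg C to detect potentiation. Beta-arrestin recruitment was read as enzyme-fragment luminescence after 1 h at ambient temperature. Full response was set by 57 uM dopamine.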
# D2 ag-2 = Beta-Arrestin HTS for Positive Allosteric Modulators of the Human D2 Dopamine Receptor: Agonists; AID 624465, 2012; D(2) dopamine receptor (Homo sapiens), P14416; hit rate 0.084% among 360,000; DiscoveRx PathHunter D2 beta-arrestin, luminescence, 90 min; 100% = 57 uM dopamine signal; activation, % (test concentration not listed); in the data active means activation above about 40%; inconclusive means between about 15% and that limit
#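 Agonist mode: compounds alone added to overnight-plated D2 PathHunter cells for 90 min at 37 C, with 57 uM final dopamine (EC100) defining full response. Beta-arrestin recruitment detected by chemiluminescent reagent, read after 1 h at ambient temperature.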
# D2 PAM-2 = HTS Assay for Positive Allosteric Modulators of the Human D2 Dopamine Receptor: Primary Screen for Potentiators; D(2) dopamine receptor (Homo sapiens), P14416; HEK293 T-REx D2, calcium flux, EC20 dopamine potentiation; potentiation, % at 10 µM; hit rate 0.34% among 340,000; AID 485347, 2010;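 active means potentiation over 3 SD above the plate norm, cut at about 30% in these data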; further: 0% is about no effect
#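 Primary screen. Calcium kinetics in induced HEK293 T-REx D2 cells: compound pre-addition 180 s, EC20 dopamine, 180 s more.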
# * marks the source's active call; other numbers are inactive results; ? = inconclusive; · = no result shown.
SMILES,D2 antagonist,D2 ag-1,D2 PAM-1,D2 ag-2,D2 PAM-2
CN(C)CCCN1c2ccccc2CCc2ccc(Cl)cc21,89*,2,-23,1,-29
Cc1ccc(NC(=O)C2CC(=O)NC(N3CCc4ccccc43)=N2)cc1 (centres undefined),44*,1,-11,-4,-18
COC(=O)C(C)Sc1nnc(SC(C)C(=O)OC)s1 (centres undefined),40*,-1,-14,-3,21
COc1cc(OC)c(NC(=O)c2noc3c2CSc2ccccc2-3)cc1Cl,·,3,·,·,5
CCCCN(C)CCNC(=O)c1cc2c(=O)n(C)c3ccccc3c2n1C,·,0,·,·,-12
COC(=O)c1sccc1S(=O)(=O)Nc1ccc(C(O)(C(F)(F)F)C(F)(F)F)cc1,·,·,-3,7,·
CSc1cccc(CN2CCN(Cc3ccccc3)C(CCO)C2)c1 (centres undefined),39*,-3,-8,-2,-35
CCCCc1c(O)nc(N2CCN(Cc3ccccc3)CC2)[nH]c1=O,·,·,-6,0,·
Cc1nc(-c2ccc(S(=O)(=O)NCc3ccc(OC(C)C)cc3)cc2)co1,·,-2,·,·,-1
COc1ccc(C)cc1S(=O)(=O)Nc1ccc2c(c1)N(C(C)=O)CCC2,-6,0,7,2,-3
Cc1ccccc1NC(=S)N1CCCC(c2nc3ccccc3[nH]2)C1 (centres undefined),32*,0,-21,-6,-1
COc1ccc(C2CC(C(F)(F)F)n3nc(C(=O)N(C)Cc4cn(C)nc4C)c(Cl)c3N2)cc1 (centres undefined),-1,-1,-10,0,34*
CC(=O)c1ccc(N2CCN(C(=O)C3CCN(S(=O)(=O)c4cccc5nonc45)CC3)CC2)cc1,·,·,·,·,6
COc1ccc(CC(=O)Nc2cc(S(=O)(=O)N3CCCCC3)ccc2C)cc1,31*,0,-35,-5,0
COCCN(C(=O)CCC(=O)Nc1cc(C)on1)C(C(=O)NC(C)(C)C)c1ccccc1Cl (centres undefined),45*,-3,-2,1,·
Oc1ccc[n+](/C=C\c2ccccc2)c1,38*,0,-10,0,14
Cc1cccc(NC(=O)CN2C(=O)CCn3nc(-c4cccn4C)cc32)c1C,·,0,·,·,10
CCn1cc(C(=O)OCc2ccc(F)cc2)c(=O)c2ccc(C)nc21,-18,-1,-15,2,35*
O=C(Nc1ccc(NC(=O)c2ccc([N+](=O)[O-])o2)cc1Cl)c1ccco1,40*,1,13,14,-22
Cc1ccnc(N2C(=O)c3cccc4c([N+](=O)[O-])ccc(c34)C2=O)c1,6,2,51*,9,-5
O=C(c1ccccc1Cl)N1CCCCC1CCN1CCCCC1 (centres undefined),·,-1,·,·,-5
COc1ccc(/C=C/C(=O)OCC(=O)Nc2cccc(S(=O)(=O)NC3=NCCCCC3)c2)cc1,·,·,-9,3,·
COc1cc(-c2nc3ccccn3c2/N=C/c2cc(OC)c(OC)c(OC)c2)ccc1O,·,·,52*,6,·
COc1cc(CNc2ccc3[nH]c(=O)[nH]c3c2)ccc1OCc1ccccc1F,-16,1,7,10,11
Cc1ccc(-c2noc(CCC(=O)NCCCN3CCN(c4cccc(Cl)c4)CC3)n2)cc1,-18,0,-44,-5,8
COCCCn1c(C)cc(C(=O)COC(=O)CCc2nc3ccccc3c(=O)[nH]2)c1C,31*,1,1,7,-2
CCN(CC)C(=O)C1CC(c2ccc(OC)cc2)=NO1 (centres undefined),31*,-1,-20,-2,9
COc1ccc(-c2csc(NCc3ccco3)n2)cc1,-10,0,-9,-6,8
Cc1nc(-n2nnc3ccccc32)c2c3c(sc2n1)CCCC3,-15,-1,-4,-1,-6
